# Assay outcomes as filed in PubChem BioAssay.
# TDP1 cell CPT: qHTS for Inhibitors of human tyrosyl-DNA phosphodiesterase 1 (TDP1): qHTS in cells in presence of CPT; chicken DT40 Tdp1-/-;hTDP1 cells + 20 nM CPT, ATP luminescence, 48 h; Potency, µM (top dose mostly 46.2 µM), for inactives: at the highest dose activity change, negative = growth inhibition, hits mostly inhibitors; hit rate 12% among 420,000; further: nearly all actives have a fitted effect of over 55% in size
#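 Chicken DT40 Tdp1-/- cells stably complemented with human TDP1 were seeded at 400 cells/well in medium containing 20 nM camptothecin, exposed to pin-transferred compounds, and grown at 37 °C for at least 48 hr. Viability was read as ATP luminescence.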
# DT40 TDP1 no CPT: qHTS for Inhibitors of human tyrosyl-DNA phosphodiesterase 1 (TDP1): qHTS in cells in absence of CPT. DT40 Tdp1-/- hTDP1 cells, no CPT, ATP luminescence, 48 h. Potency, µM (series often up to 46.2 µM), for inactives: at the highest dose activity change, negative = growth inhibition, most hits filed as inhibitors. hit rate 15% among 420,000; further: nearly all actives have a fitted effect of over 55% in size
#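 Cells were dispensed at 400 per well, compounds added by pin tool, plates incubated ≥48 hr at 37 °C, then CellTiter-Glo added for 30 min at room temperature before luminescence reading. Line: DT40 Tdp1-/- complemented with hTDP1; camptothecin omitted.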
# PLK1 PBD inh: qHTS for Inhibitors of PLK1-PDB (polo-like kinase 1 - polo-box domain): Primary Screen. Serine/threonine-protein kinase PLK1 (Homo sapiens), P53350. Plk1 PBD binding of FITC phosphopeptide, fluorescence polarization. AID 720504, 2013. Potency, µM, without a hit: max response, negative = inhibition, most hits filed as inhibitors. hit rate 2.8% among 360,000; further: series mostly up to about 57 µM; nearly all actives have a fitted effect of over 65% in size
# TDP1 inh: qHTS Assay for Inhibitors of Tyrosyl-DNA Phosphodiesterase (TDP1); recombinant TDP1, AlphaScreen DNA substrate cleavage; hit rate 0.28% among 350,000; Potency, µM (highest dose often 130 µM), without a hit: top-dose activity change, negative = inhibition, most hits filed as inhibitors; AID 485290, 2010; Tyrosyl-DNA phosphodiesterase 1 (Homo sapiens), Q9NUW8; further: nearly all actives have a fitted effect of over 40% in size
#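 Enzyme-compound mixtures sat 15 min at room temperature, followed by a 5 min reaction with 15 nM final substrate and 10 min with AlphaScreen beads. Recombinant human Tdp1 was used at 1 nM final.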
# KAT2A inh: qHTS Assay for Inhibitors of GCN5L2; Histone acetyltransferase KAT2A (Homo sapiens), Q92830; Potency, µM (highest dose often 58.9 µM), without a hit: at the highest dose activity change, negative = inhibition, most hits filed as inhibitors; hit rate 0.21% among 390,000; AID 504327, 2011; GCN5L2 HAT assay, ThioGlo1 CoA-SH fluorescence
# Target sequence (Q92830 whole entry, looked up): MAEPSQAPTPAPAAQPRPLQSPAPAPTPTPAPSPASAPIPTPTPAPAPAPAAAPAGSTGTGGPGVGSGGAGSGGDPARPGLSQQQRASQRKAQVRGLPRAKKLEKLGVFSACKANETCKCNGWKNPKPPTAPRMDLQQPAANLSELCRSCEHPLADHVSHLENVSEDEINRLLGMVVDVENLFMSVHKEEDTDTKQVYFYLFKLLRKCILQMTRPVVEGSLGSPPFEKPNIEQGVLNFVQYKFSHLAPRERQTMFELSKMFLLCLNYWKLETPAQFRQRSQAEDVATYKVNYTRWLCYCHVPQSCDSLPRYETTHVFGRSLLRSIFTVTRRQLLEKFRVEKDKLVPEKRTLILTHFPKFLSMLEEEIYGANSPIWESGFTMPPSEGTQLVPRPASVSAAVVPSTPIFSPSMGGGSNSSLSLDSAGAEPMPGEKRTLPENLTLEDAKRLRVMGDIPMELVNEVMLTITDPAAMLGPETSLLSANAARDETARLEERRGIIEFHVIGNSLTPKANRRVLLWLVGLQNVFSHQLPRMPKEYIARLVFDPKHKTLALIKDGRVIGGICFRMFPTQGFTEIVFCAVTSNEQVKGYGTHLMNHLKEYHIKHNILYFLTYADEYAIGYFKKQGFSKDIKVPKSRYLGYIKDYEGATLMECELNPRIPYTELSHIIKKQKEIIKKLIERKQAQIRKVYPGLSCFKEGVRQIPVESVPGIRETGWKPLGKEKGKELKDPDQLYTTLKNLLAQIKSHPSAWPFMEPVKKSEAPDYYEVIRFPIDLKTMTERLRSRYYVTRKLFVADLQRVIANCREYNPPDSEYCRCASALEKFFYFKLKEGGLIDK
#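 Compounds, pin-transferred from DMSO stocks, meet 20nM GCN5L2 for 15 min before the reaction begins with H3(1-25) peptide (75uM) and acetyl-CoA (70uM). Thiol-reactive ThioGlo1 reports CoA release over 20 min at room temperature.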
# VDR inh: Inhibitors of the vitamin D receptor (VDR): qHTS. Vitamin D3 receptor (Homo sapiens), P11473. Potency, µM, for inactives: max response, negative = inhibition, usual class: inhibitors. hit rate 0.93% among 400,000. VDR-SRC2-3 peptide fluorescence polarization, 2 h
#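 Measured by FP: displacement of SRC2-3 coactivator peptide from VDR by library compounds, following a two-hour ambient incubation.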
# The depositor's hits bear a star; ? = inconclusive; / = no result shown; [ ] = another dose, or the depositor's remark. Only some compounds are listed: those with a hit (about 18% of all), similar ones and a draw of the others. The call rests on the fitted dose curve; in most records, active means well fitted curve in the direction sought with a large enough effect; inconclusive means small, poorly fitted or top-dose-only effect, or another doubt; inactive means no such curve, though single readings can be large; an effect the other way counts as inactive or inconclusive. On the % scale 0 is the no-effect control and ±100 the full control effect; potency means the concentration at half of the fitted maximal effect.
SMILES,TDP1 cell CPT,DT40 TDP1 no CPT,PLK1 PBD inh,TDP1 inh,KAT2A inh,VDR inh
COc1ccc(/C=N/Nc2cc(C)nc3ccc(Br)cc23)cc1,?,8.2µM*,-2%,/,-17%,1%
CC1(C(=O)NS(=O)(=O)c2cccc(F)c2)CCN1C(=O)c1ccccc1 (stereo not drawn),-7%,-1%,-10%,/,/,/
COc1cc(C(C)n2nnc3ccccc32)ccc1O (stereo not drawn),-16%,-9%,4%,/,/,/
COC(=O)C1CCN(Cc2ccc3c(c2)CN(C(=O)c2cc(-c4ccc(C)o4)[nH]n2)CCO3)CC1,0.082µM*,?,/,/,/,/
Cc1cc(C)n2c(NCc3ccccc3)c(-c3cc4ccccc4o3)nc2n1,16µM*,15µM*,6%,/,/,/
CCCN(CCC)S(=O)(=O)c1ccc(C(=O)N2CCn3c4c(c5cc(C)ccc53)CCCC42)cc1 (stereo not drawn),16µM*,?,/,-1%,-6%,1%
O=C(NCc1ccc(Cl)cc1)C1CCCCN1S(=O)(=O)c1ccccc1 (stereo not drawn),-18%,?,-15%,/,-4%,-10%
O=S1(=O)N=C2CCCCCN2C(c2ccccc2)N1 (stereo not drawn),-6%,-2%,-6%,-3%,-12%,-22%
NC(Cc1ccc(C(F)(F)F)cc1)c1csc(Nc2ccc(C(=O)NCc3ccco3)cn2)n1 (stereo not drawn),15µM*,?,-2%,/,/,/
CC(c1ccco1)N(C(=O)c1ccc(F)cc1)c1ccccn1 (stereo not drawn),-10%,?,2%,-2%,-1%,-2%
C[C@H]1CCCCO[C@@H](CN(C)C(=O)NC2CCCCC2)[C@@H](C)CN([C@@H](C)CO)C(=O)c2cc(NC(=O)Cc3ccccc3)ccc2O1,-9%,18µM*,-19%,/,/,/
COc1cccc(Cl)c1NC(=O)N1CCN(c2ccnc3cc(Cl)ccc23)CC1,?,23µM*,0%,6%,-7%,6%
O=C(N/N=C/c1ccc(N2CCOCC2)cc1)c1ccccc1OCCOc1ccccc1,16µM*,?,3µM*,0%,-22%,?
COc1ccc(Oc2c(OC)cc(NCc3ccc(CN)cc3)c3ncccc23)cc1,?,26µM*,-23%,/,/,/
CC(=O)NC1C(OCc2ccccc2)OC(CO)C(OC(C)=O)C1OC(C)=O (stereo not drawn),2%,-16%,-4%,-1%,13%,-7%
CC(=O)C1=C(C)NC(SCC(=O)c2ccccc2)=C(C#N)C1c1ccco1 (stereo not drawn),/,/,/,1%,-11%,/
CSc1ccc(C(=O)C2CCCN(S(=O)(=O)c3c(C)noc3C)C2)cc1 (stereo not drawn),?,?,-3%,6%,-15%,2%
C#CCOCCOCCOCCNc1nc(N2CCN(C(=O)CCCCCCCCCCNC(=O)[C@H](CCCCN)n3cc(C[C@@H](C)CC)nn3)CC2)nc(N2CCN(C(=O)CCCCCCCCCCNC(=O)[C@H](CCCCN)n3cc(C[C@@H](C)CC)nn3)CC2)n1,8.2µM*,9.2µM*,-1%,/,/,58%
COc1ccc2[nH]cc(C(=O)NCCc3ccccc3)c(=O)c2c1,-26%,18µM*,-10%,/,-3%,-4%
COc1ccc(N/N=C(\C#N)C(=N)N2CCCCC2)cc1,-13%,?,5%,7%,-10%,-1%
CN(C(=O)CSc1cc(Cl)ccc1Cl)C1CCS(=O)(=O)C1 (stereo not drawn),-2%,-10%,?,0%,2%,14%
CCOc1cc(NC(=S)NCCCN2CCOCC2)c(OCC)cc1NC(=O)C1CCCCC1,-14%,-4%,-3%,6%,-5%,24%
CCN1CCN(c2cc(C)c3cc(NC(=O)c4cc(OC)cc(OC)c4)ccc3n2)CC1,?,16µM*,-14%,4%,-4%,-7%
COc1ccc(CNc2nc(-c3ccc(OC)cc3)cc(C(F)(F)F)n2)cc1,13µM*,5.8µM*,/,-6%,-17%,3%
COc1cccc(N2CC(NC(=O)COc3ccc4ccccc4c3)CC2=O)c1 (stereo not drawn),?,?,/,0%,4%,1%
SMILES,TDP1 cell CPT,DT40 TDP1 no CPT,PLK1 PBD inh,TDP1 inh,KAT2A inh,VDR inh
COc1cc(Cl)c(C)cc1NC(=O)c1ccccc1NC(=O)CN1CCN(c2ccccn2)CC1,18µM*,26µM*,-4%,/,/,1%
Cc1ccc(C(=O)CSc2nc(C)cc(C)c2C(=O)Nc2cccc(C)c2)cc1,21µM*,?,/,-6%,-16%,-7%
Cc1cc(NS(=O)(=O)c2c(C(=O)N3CCOCC3)c(C)n(C)c2C)ccc1Br,?,?,-7%,6%,-5%,-13%
COc1ccc(CC(=O)NCC(c2cccs2)S(=O)(=O)c2ccc(Cl)cc2)cc1 (stereo not drawn),?,?,/,?,-26%,-2%
O=C(N/N=C/c1ccccn1)c1ccc([N+](=O)[O-])cc1,1%,-9%,-8%,3%,-10%,3%
CC1(C)CO[C@@H](CC(=O)O)CN1,13%,2%,/,5%,2%,6%
CCOC(=O)c1ccc(NC(=O)C2CCN(C(=O)c3ccc(OC)c(OC)c3)CC2)cc1,?,21µM*,-9%,7%[56.1 µM],-4%,12%
COc1ccc(NC(=O)CN(Cc2ccccc2)S(=O)(=O)c2ccc(C)cc2)cc1Cl,18µM*,?,/,0%[12.3 µM],-1%,-3%
Cc1ccc(C(=O)Oc2ccccc2N2C(=O)C3CCC(C)CC3C2=O)cc1 (stereo not drawn),5%,0%,2%,2%,-20%,11%
COc1ccccc1CNC(=O)[C@H](C)NC(=O)C1CCN(C(=O)[C@@H](N)CC(C)C)CC1,-15%,-18%,-4%,/,-7%,-3%
O=C(Nc1ccc(C(F)(F)F)cc1)c1cc(S(=O)(=O)N2CCCc3ccccc32)ccc1F,7.3µM*,10µM*,/,0%,-4%,0%
CCOc1ccc(C(=S)N2CCCC2)cc1,-5%,-5%,-4%,7%,-2%,1%
O=C(Nc1ccc(C2=CN(Cc3ccccc3)CCC2=O)cc1)OCc1ccccc1,-3%,-10%,1%,-2%,1%,-12%
COc1ccc(CCC(=O)Nc2ccc(S(=O)(=O)N3CCCC3)cc2)cc1OC,-16%,-2%,2%,4%,-3%,8%
CCCCn1nnnc1C(c1cc2ccccc2o1)N1CCCCC1 (stereo not drawn),?,?,-6%,/,/,/
O=C(CC1CCCC1)Nc1cc(S(=O)(=O)N2CCOCC2)ccc1O,8.2µM*,?,6µM*,4%,-26%,?
Cc1cnc(C)c(-c2cccc3c2OC(CNC(=O)CN2C(=O)c4ccccc4C2=O)C3)n1 (stereo not drawn),13%,-2%,/,/,/,/
Cc1ccc(NC(=O)c2ccc(CSc3ccccn3)cc2)cc1,?,23µM*,?,7%,-27%,16%
